Screening results from PubChem BioAssay.
mcGAS inh: blocks mouse cGAS activity; hit rate 0.15% among 160,000; AID 1259399; Q8C6L5; recombinant cGAS, Kinase-Glo ATP depletion luminescence; inhibition, % at 12.5 µM;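 note: 0% = negative control wells and 100% = reference inhibitor with no enzyme activity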
NPYLR7 agonist: activates Aedes aegypti NPYLR7 receptor; HEK293T NPYLR7/Galpha15, GCaMP6s calcium fluorescence; activation, % at 10 µM; hit rate 0.15% among 270,000; in the data active = activation above about 40%;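 note: 0% = vehicle and 100% = reference agonist at the receptor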
hcGAS inh: blocks human cGAS activity; recombinant h-cGAS, ATP depletion, Kinase-Glo luminescence; Q8N884; hit rate 0.081% among 290,000; inhibition, % at 12.5 µM;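 note: 0% = vehicle reaction and 100% = reaction without DNA for no activity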
Target sequence (Q8N884 whole entry, looked up): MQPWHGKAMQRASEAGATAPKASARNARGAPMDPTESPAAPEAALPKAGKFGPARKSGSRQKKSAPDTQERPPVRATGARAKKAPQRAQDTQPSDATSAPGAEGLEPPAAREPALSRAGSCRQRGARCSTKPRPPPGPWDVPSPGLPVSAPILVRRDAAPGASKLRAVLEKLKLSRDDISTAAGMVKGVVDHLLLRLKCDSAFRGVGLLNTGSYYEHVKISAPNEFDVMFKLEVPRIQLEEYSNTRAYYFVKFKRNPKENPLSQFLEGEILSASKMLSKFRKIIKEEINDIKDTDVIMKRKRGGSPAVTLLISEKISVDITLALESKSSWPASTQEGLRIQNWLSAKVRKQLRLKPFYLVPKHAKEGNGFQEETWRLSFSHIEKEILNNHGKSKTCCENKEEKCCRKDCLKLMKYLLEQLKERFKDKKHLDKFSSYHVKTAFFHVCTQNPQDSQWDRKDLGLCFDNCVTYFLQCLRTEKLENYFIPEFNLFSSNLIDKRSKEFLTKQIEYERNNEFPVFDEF
Starred values were filed as active, the others as inactive; x = no result shown; + = active, no number. Sampled rows, rich in hits. Any-hit rate of the full collection: about 0.28%. Cut-off read from the data, not from the text of the source, unless noted: active = inhibition above about 40%; inactive = the rest.

SMILES	mcGAS inh	NPYLR7 agonist	hcGAS inh
COCCNCC(=O)N(Cc1ccc2c(c1)OCO2)Cc1ccco1	x	-3	1
COCc1cc(C)nc(OCC(=O)N/N=C\c2cc(I)c(O)c([N+](=O)[O-])c2)c1C#N	67*	0	28
N#CC(C#N)=c1c2nn(Cc3ccccc3)nc2c(=C(C#N)C#N)c2nn(Cc3ccccc3)nc12	-6	0	-6
CCc1nc(C)sc1CNC(=O)[C@@]12CNC[C@@H]1CN(C(=O)C1CC1)C2	-6	x	-5
COCCCn1c(C)cn2c3c(=O)n(Cc4ccc(Cl)cc4)c(=O)n(C)c3nc12	x	12	-9
FC(F)(F)c1nc2ccccc2[nH]1	-2	-1	-4
CCOC(=O)C1=C(O)/C(=C\c2cc(OC)cc(OC)c2)SC1=Nc1ccccc1F	2	-6	4
CCC(=O)C(C#N)c1nnc(-c2ccccc2)s1 (stereo not drawn)	x	8	56*
COc1ccc(Cc2nnc(SCC(=O)Nc3ccccc3C)[nH]c2=O)cc1	-10	-3	-5
Cc1cnc(C(=O)OCC(=O)C(C#N)c2nc(C)cs2)cn1 (stereo not drawn)	x	1	-7
O=c1cc(-c2ccccc2)n2c(=S)[nH]nc2[nH]1	x	-3	64*
COc1ccc(Cn2ccnc2CN(CCN2CCOCC2)C(=O)c2cccc(OC)c2)cc1	-6	6	1
Cc1ccc(-c2nc(CN3CCC4(CCCO4)CCC3=O)c(C)o2)cc1 (stereo not drawn)	x	9	-6
O=S(=O)(N1CCc2ccccc2C1)N1CCCC1Cn1ccnc1 (stereo not drawn)	x	5	-6
O=C1NN=C(c2ccccc2)C/C1=N/Nc1ncnc2ccccc12	-9	7	-2
CC(C)c1nc(NC(=O)CS(=O)(=O)C2CCCC2)n(C)n1	x	3	-10
CN(C)C(=O)CNC(=O)CSc1nc2sc3c(c2c(=O)[nH]1)CCCC3	x	0	0
CN1C(=CC=C2C(=O)Oc3ccccc3C2=O)C(C)(C)c2ccccc21	x	49*	-7
CC(=O)CSC(C(N)=O)c1ccccc1 (stereo not drawn)	7	8	11
CCC(CC)c1nnc(NC(=O)CN(C)S(=O)(=O)c2ccc(Cl)cc2)s1	x	-1	-9
COc1ccc(NC(=O)c2sccc2OC)c(C)n1	x	4	-5
CC1(C)Oc2cc(I)c([N+](=O)[O-])cc2O1	x	x	5
CCCc1ccc(CN(C)CC2COCCO2)o1 (stereo not drawn)	-7	x	-8
CCN(CC)c1c(C)nc2ccc(C(=O)NCC3CCCCC3)cn12	-2	-3	-9
C=CCN1C=CC(=CC=C(C#N)C#N)C=C1	x	72*	-4
SMILES	mcGAS inh	NPYLR7 agonist	hcGAS inh
COc1ccc(-c2cccc(-c3ccc(NC(=O)c4oc5ccccc5c4C)cc3)n2)cc1	-6	43*	-3
Cc1c(C)n2c3c(=O)n(CCCO)c(=O)n(C)c3nc2n1-c1ccccc1Cl	x	2	-10
CN(c1ccc(F)c(F)c1)S(=O)(=O)c1cccc2nonc12	x	1	-6
C=CCOCC(O)CN(Cc1ccc2c(c1)OCO2)Cc1cc(C)ccc1C (stereo not drawn)	-2	12	2
Cc1ccc(Cn2ccccc2=NC(=O)c2ccc3c(c2)OCO3)cc1	-13	8	-9
CC(=O)Nc1sc2c(c1-c1nc3ccccc3s1)CCN(Cc1ccccc1)C2	-7	197*	-3
CCOC(=O)CCC(=O)N1CCN(C(=O)c2cc3ccoc3n2Cc2ccc(C)cc2)CC1C (stereo not drawn)	-3	8	-4
COc1cccc(N2C(=O)NC(=O)/C(=C/c3cn(C(C)=O)c4ccccc34)C2=O)c1	3	-2	3
COc1ccccc1C1c2cccn2CCCN1Cc1ccccc1[N+](=O)[O-] (stereo not drawn)	-5	7	81*
COc1cccc2c1C(=O)c1c(O)c3c(c(O)c1C2=O)C[C@@](O)(C(=O)CO)C[C@@H]3O[C@H]1C[C@H](N)[C@@H](O)[C@H](C)O1	x	-3	48*
COc1cc(C(=O)C=Cc2cc(OC)c(O)c([N+](=O)[O-])c2)ccc1O	x	-8	-7
O=S(=O)(c1ccc2c(c1)OCCCO2)N1CCN(c2ncc(Cl)cc2Cl)CC1	x	-1	-12
CCOc1ccc2nc(Nc3nc(C)c(C)c(C)n3)nc(C)c2c1	-5	10	-4
N#C/C(=C/c1ccc(N2CCCCCC2)o1)c1ccc(F)cc1	x	88*	-9
O=C(O)c1cccnc1CN1CCC(C(O)Cc2ccccc2)CC1 (stereo not drawn)	x	15	-5
CCC1(O)CC(OC2CC(N(C)C)C(OC3CC(O)C(OC4CCC(=O)C(C)O4)C(C)O3)C(C)O2)c2c(cc3c(c2O)C(=O)c2c(O)cccc2C3=O)C1C(=O)OC (stereo not drawn)	x	-10	79*
CC(C(=O)O)n1c(O)c(C=C2C=Nc3ccccc32)sc1=S (stereo not drawn)	-5	75*	1
CC(C)(NC(=O)c1cccs1)C(=O)NC1CCN(Cc2ccccc2)C1 (stereo not drawn)	x	13	-1
O=C(O)c1c[nH]c2cc(C(F)(F)F)ccc2c1=O	-3	0	-5
COCCOCC(=O)N1CCCN(c2c(-c3ccc(OC)cc3)cnc3ncnn23)CC1	-6	5	-6
Cc1cccc(Oc2nc3ccccn3c(=O)c2/C=C(\C#N)c2nc3ccccc3s2)c1	-4	89*	-8
CCCCn1c(=O)c2c(nc3n2CCN3c2ccccc2)n(C)c1=O	x	13	-11
COc1cc(/C=C/c2nc3ccccc3o2)cc(Cl)c1O	-13	334*	-3
O=c1c2ccccc2nnn1Cc1ccc(Cl)cc1	-3	-5	9
O=C(CCN(Cc1ccccc1)c1nc(Cc2ccccc2)ns1)NC(Cc1ccccc1)c1ccccc1 (stereo not drawn)	-6	-1	-12
SMILES	mcGAS inh	NPYLR7 agonist	hcGAS inh
CN(C)C(=O)C(NC(=O)Nc1ccc2c(c1)OCCCO2)c1ccccc1 (stereo not drawn)	x	3	-7
N#Cc1c(-c2ccco2)c2c([nH]c1=S)CCCC2=O	x	10	2
Cc1ccc(OCc2cc(C(=O)N(C)CC3Cc4ccccc4O3)no2)cn1 (stereo not drawn)	x	0	2
CC(C)C(=O)Nc1sc2c(c1-c1nc3ccccc3s1)CCN(C)C2	0	49*	10
CC(C)(C)C1CCc2sc(C(=O)N3CCNC(=O)C3)cc2C1 (stereo not drawn)	93*	6	-11
O=c1[nH]c(SCCO)nc2sc3c(c12)CCCC3	-6	40*	-1
COc1ccccc1OCCCOc1ccc(Br)cc1Cl	x	60*	1
COc1ccc(CCN2COc3ccc4c(c3C2)O/C(=C\c2ccncc2)C4=O)cc1OC	11	55*	-2
COc1ccc(-c2[nH]n(-c3nc4ccccc4s3)c(=O)c2C=NCCN2CCOCC2)cc1	x	-3	-3
CNc1nc(NCc2ccccc2)c2sccc2n1	x	8	-7
CN(C(=O)CCl)c1nnc(C23CC4CC(CC(C4)C2)C3)s1	60*	0	-1
CCCn1ncc(C(=O)NC2CCCN(Cc3cccc(OC)c3)C2)c1C (stereo not drawn)	x	5	-9
COc1ccccc1Oc1ncccc1CNC(=O)c1cccnc1OC	x	10	-8
COc1cc(CSc2nnc(NC(=O)C3CCC3)s2)cc(OC)c1	83*	35	-6
